This passage reports outcome, Potency and activity change, negative = cytotoxic results from PubChem BioAssay (NCATS).

Assay [1] is described as follows: Natriuretic polypeptide receptor (hNpr1) antagonism - Pilot counterscreen GloSensor control cell line (AID 1347045; calls by dose curve; also: series mostly up to about 38 µM; % is scaled to controls: 0 for no effect and ±100 for the full control effect). Summed up:
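HEK293 cells carrying the GloSensor cGMP sensor (GIP/pGS-40F) were loaded with 2% GloSensor reagent for 2 h, exposed to compounds for 30 min, and then stimulated with 50 uM sodium nitroprusside for 20 min at room temperature.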
For orientation: A counterscreen serves to expose hits that act by an unwanted route or on another target.

Assay [2] addresses Atrial natriuretic peptide receptor 2 (Homo sapiens) (UniProt P20594). In words: Natriuretic polypeptide receptor (hNpr2) antagonism - Pilot subtype selectivity assay (AID 1347050; calls by dose curve; also: % is scaled to controls: 0 for no effect and ±100 for the full control effect). Summed up:
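cGMP-sensor HEK293/hNpr2 cells; 2% GloSensor reagent 2 h RT; compounds 30 min; baseline luminescence read; 1 nM hNppC agonist 20 min RT; final luminescence read by CCD camera. Antagonism = reduced post-agonist signal.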

Assay [3] is described as follows: NS1 protein of Zika virus - qHTS assay to identify small molecule inhibitors in human HEK 293 cells (AID 1347053).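 Also: series mostly up to about 46 µM; plate controls were infected untreated cells for no effect and uninfected cells for full effect; nearly all actives have a fitted effect of over 55% in size.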 Summed up:
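Inhibition of NS1 expression was scored in HEK 293 cells given compound 1 h ahead of MR766 virus (MOI = 0.5). Following 24 h at 37 C, two anti-NS1 antibodies generated a TR-FRET signal, scaled between uninfected and infected controls.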
On the technique in general: Quantitative high-throughput screening tests each substance at several concentrations.

The target of assay [4] is Tyrosine-protein phosphatase non-receptor type substrate 1 (Homo sapiens) + Leukocyte surface antigen CD47 (Homo sapiens) (UniProt P78324+Q08722). In words: CD47-SIRPalpha protein protein interaction - LANCE assay qHTS validation (AID 1347057; active = well fitted curve in the direction sought with a large enough effect in the signal ratio, with a control signal flat, not every such curve was filed as active; the % refers to the signal ratio; also: series mostly up to about 38 µM; 0% is about no effect). Put shortly:
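First, His-tagged CD47 and Eu-labelled anti-His antibody met the compound for 30 min; next, site-specifically biotinylated SIRPalpha was added for 30 min; finally streptavidin-APC was added before reading the TR-FRET ratio.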
Background: In TR-FRET formats the signal depends on donor and acceptor labels being close together.

The target of assay [5] is Parathyroid hormone/parathyroid hormone-related peptide receptor (Homo sapiens) (UniProt Q03431). In words: qHTS for PTHR1 Agonists: Optimization Screen against the NCGC LOPAC library (AID 1347079).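 Also: GloSensor cAMP luminescence in HEK-293 GP2 cells expressing human PTHR1 with IBMX; 0% is about no effect.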 Summed up: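 Compounds were tested across a qHTS titration. PTHR1-expressing GP2 cells report cAMP rises via GloSensor luminescence after 1 hr compound exposure at 37C with IBMX present.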

Assay [6] can be described thus: qHTS of pediatric cancer cell lines to identify multiple opportunities for drug repurposing: Primary screen for TC32 cells (AID 1347089). Also: nearly all actives have a fitted effect of over 60% in size. Also: potency is read from the fitted curve at half-maximal effect. As to activity change, negative = cytotoxic: % is scaled to controls: 0 for no effect and ±100 for the full control effect. Put shortly: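 TC32 cells, 500-1,000/well in growth medium, compound-treated 48 h at 37 °C; viability from CellTiter-Glo luminescence. Primary screen: MIPE 11-point (0.78 nM–46 µM final), NPC 8-point (0.59 nM–46 µM final); confirmatory at 11-point dilutions.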

A short description of assay [7]: qHTS of pediatric cancer cell lines to identify multiple opportunities for drug repurposing: Primary screen for SJ-GBM2 cells (AID 1347091). Also: potency is read from the fitted curve at half-maximal effect.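 As to activity change, negative = cytotoxic: plate controls were DMSO neutral control for no effect and bortezomib for full effect.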 Put shortly:
(§1)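 Eight- or eleven-point concentration series, 48 h treatment at 37 degrees C in growth media; readout CellTiter-Glo luminescence. Potency and efficacy were taken from the concentration-response curves.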

Assay [8] in a line: qHTS of pediatric cancer cell lines to identify multiple opportunities for drug repurposing: Primary screen for SK-N-MC cells (AID 1347093). Also: potency is read from the fitted curve at half-maximal effect.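 As to activity change, negative = cytotoxic: series mostly up to about 46 µM; plate controls were DMSO neutral control for no effect and bortezomib for full effect.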 Summed up:
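Metabolically active cells were quantified by ATP-dependent luminescence (CellTiter-Glo, 15 min at room temperature) following 48 h treatment. Cells had been plated at 500-1,000 per well and settled for 5 h beforehand.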

Assay [9] in a line: qHTS of pediatric cancer cell lines to identify multiple opportunities for drug repurposing: Primary screen for BT-37 cells (AID 1347094). Also: potency is read from the fitted curve at half-maximal effect.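 As to activity change, negative = cytotoxic: series mostly up to about 57 µM; plate controls were DMSO for no effect and bortezomib for full effect.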 Summed up: (§2)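 Quantitative HTS format: each compound titrated (MIPE 11 points from 0.78 nM, NPC 8 points from 0.59 nM) onto cells plated 5 hours earlier. After 48 h at 37 degrees C, CellTiter-Glo luminescence was recorded.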
A short description of assay [10]: qHTS of pediatric cancer cell lines to identify multiple opportunities for drug repurposing: Primary screen for NB-EBc1 cells (AID 1347095). Also: potency is read from the fitted curve at half-maximal effect.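 As to activity change, negative = cytotoxic: plate controls were DMSO neutral control for no effect and bortezomib for full effect.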 Put shortly: as §2
Assay [11] in a line: qHTS of pediatric cancer cell lines to identify multiple opportunities for drug repurposing: Primary screen for U-2 OS cells (AID 1347096). Also: nearly all actives have a fitted effect of over 50% in size. Also: potency is read from the fitted curve at half-maximal effect.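 As to activity change, negative = cytotoxic: plate controls were DMSO wells for no effect and bortezomib positive control wells for full effect.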 Put shortly:
(§3)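 Cells (500-1,000/well) in growth media were settled 5 h at 37 degrees C, then given compounds for 48 h. Viability was read as CellTiter-Glo luminescence. Primary runs used MIPE at 11 points (0.78 nM-46 µM) and NPC at 8 points (0.59 nM-46 µM); follow-ups used 11 points.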

The nature of assay [12]: qHTS of pediatric cancer cell lines to identify multiple opportunities for drug repurposing: Primary screen for Saos-2 cells (AID 1347097). Also: nearly all actives have a fitted effect of over 40% in size. Also: potency is read from the fitted curve at half-maximal effect. As to activity change, negative = cytotoxic: % is scaled to controls: 0 for no effect and ±100 for the full control effect. Summed up: as §2
A short description of assay [13]: qHTS of pediatric cancer cell lines to identify multiple opportunities for drug repurposing: Primary screen for SK-N-SH cells (AID 1347098). Also: nearly all actives have a fitted effect of over 65% in size. Also: potency is read from the fitted curve at half-maximal effect. Summed up:
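Cells (500-1,000/well) rested 5 h, then received compounds for 48 h; metabolically active cells were measured by CellTiter-Glo luminescence. Final concentrations spanned up to 46 µM (MIPE, 11-point) or 0.59 nM-46 µM (NPC, 8-point) in primary screens, 11-point in follow-ups.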

The nature of assay [14]: qHTS of pediatric cancer cell lines to identify multiple opportunities for drug repurposing: Primary screen for LAN-5 cells (AID 1347100). Also: potency is read from the fitted curve at half-maximal effect.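 As to activity change, negative = cytotoxic: plate controls were DMSO neutral control for no effect and bortezomib positive control for full effect.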 Put shortly: as §3
Assay [15] can be described thus: qHTS of pediatric cancer cell lines to identify multiple opportunities for drug repurposing: Primary screen for DAOY cells (AID 1347090). Also: nearly all actives have a fitted effect of over 55% in size. Also: potency is read from the fitted curve at half-maximal effect.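 As to activity change, negative = cytotoxic: series mostly up to about 46 µM; plate controls were DMSO for no effect and bortezomib for full effect.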 Summed up: as §1
The nature of assay [16]: qHTS of pediatric cancer cell lines to identify multiple opportunities for drug repurposing: Primary screen for A673 cells (AID 1347092). Also: % is scaled to controls: 0 for no effect and ±100 for the full control effect; nearly all actives have a fitted effect of over 45% in size. Summed up: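 A673 cells (500-1,000 cells/well) were treated 48 hours at 37 degrees C with compounds at 11-point (0.78 nM to 46 µM) or 8-point (0.59 nM to 46 µM) dilutions. Viability read by CellTiter-Glo luminescence; concentration-response curves fitted.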

The nature of assay [17]: qHTS of pediatric cancer cell lines to identify multiple opportunities for drug repurposing: Primary screen for NB1643 cells (AID 1347099).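 Also: plate controls were DMSO neutral control for no effect and bortezomib positive control for full effect; nearly all actives have a fitted effect of over 50% in size.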 Put shortly: as §2

Unmarked numbers belong to inactive results. Inconclusive results are not listed. The source made the active and inactive calls. Unless noted, calls follow the shape of the dose curve; as a rule, active = well fitted curve in the direction sought with a large enough effect; inconclusive = small, poorly fitted or top-dose-only effect, or another doubt; inactive = no such curve, though single readings can be large; an effect the other way counts as inactive or inconclusive.

Chain of Tyrosine-protein phosphatase non-receptor type substrate 1 (Homo sapiens) + Leukocyte surface antigen CD47 (Homo sapiens) (P78324 whole entry, looked up): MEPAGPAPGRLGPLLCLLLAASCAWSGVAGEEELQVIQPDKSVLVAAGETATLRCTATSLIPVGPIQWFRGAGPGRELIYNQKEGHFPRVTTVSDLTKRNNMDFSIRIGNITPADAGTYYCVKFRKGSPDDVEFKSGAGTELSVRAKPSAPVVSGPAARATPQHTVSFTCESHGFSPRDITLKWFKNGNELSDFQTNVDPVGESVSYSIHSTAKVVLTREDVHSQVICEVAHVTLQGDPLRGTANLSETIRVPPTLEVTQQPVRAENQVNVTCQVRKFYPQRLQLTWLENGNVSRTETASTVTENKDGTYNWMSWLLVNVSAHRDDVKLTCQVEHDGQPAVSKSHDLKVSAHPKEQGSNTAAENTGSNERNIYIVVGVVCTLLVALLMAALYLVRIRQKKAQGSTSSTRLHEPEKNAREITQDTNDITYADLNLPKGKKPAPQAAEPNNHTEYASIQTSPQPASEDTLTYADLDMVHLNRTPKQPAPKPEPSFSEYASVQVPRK
Chain of Tyrosine-protein phosphatase non-receptor type substrate 1 (Homo sapiens) + Leukocyte surface antigen CD47 (Homo sapiens) (Q08722 whole entry, looked up): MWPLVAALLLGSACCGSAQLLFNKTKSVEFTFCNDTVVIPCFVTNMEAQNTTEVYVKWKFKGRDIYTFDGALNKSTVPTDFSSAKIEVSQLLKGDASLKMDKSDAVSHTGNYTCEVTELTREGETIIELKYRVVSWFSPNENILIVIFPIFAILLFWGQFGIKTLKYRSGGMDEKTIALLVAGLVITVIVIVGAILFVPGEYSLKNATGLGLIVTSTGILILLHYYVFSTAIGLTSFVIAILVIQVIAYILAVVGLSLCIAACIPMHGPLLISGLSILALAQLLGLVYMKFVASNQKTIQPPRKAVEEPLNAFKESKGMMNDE
Chain of Atrial natriuretic peptide receptor 2 (Homo sapiens) (P20594 whole entry, looked up): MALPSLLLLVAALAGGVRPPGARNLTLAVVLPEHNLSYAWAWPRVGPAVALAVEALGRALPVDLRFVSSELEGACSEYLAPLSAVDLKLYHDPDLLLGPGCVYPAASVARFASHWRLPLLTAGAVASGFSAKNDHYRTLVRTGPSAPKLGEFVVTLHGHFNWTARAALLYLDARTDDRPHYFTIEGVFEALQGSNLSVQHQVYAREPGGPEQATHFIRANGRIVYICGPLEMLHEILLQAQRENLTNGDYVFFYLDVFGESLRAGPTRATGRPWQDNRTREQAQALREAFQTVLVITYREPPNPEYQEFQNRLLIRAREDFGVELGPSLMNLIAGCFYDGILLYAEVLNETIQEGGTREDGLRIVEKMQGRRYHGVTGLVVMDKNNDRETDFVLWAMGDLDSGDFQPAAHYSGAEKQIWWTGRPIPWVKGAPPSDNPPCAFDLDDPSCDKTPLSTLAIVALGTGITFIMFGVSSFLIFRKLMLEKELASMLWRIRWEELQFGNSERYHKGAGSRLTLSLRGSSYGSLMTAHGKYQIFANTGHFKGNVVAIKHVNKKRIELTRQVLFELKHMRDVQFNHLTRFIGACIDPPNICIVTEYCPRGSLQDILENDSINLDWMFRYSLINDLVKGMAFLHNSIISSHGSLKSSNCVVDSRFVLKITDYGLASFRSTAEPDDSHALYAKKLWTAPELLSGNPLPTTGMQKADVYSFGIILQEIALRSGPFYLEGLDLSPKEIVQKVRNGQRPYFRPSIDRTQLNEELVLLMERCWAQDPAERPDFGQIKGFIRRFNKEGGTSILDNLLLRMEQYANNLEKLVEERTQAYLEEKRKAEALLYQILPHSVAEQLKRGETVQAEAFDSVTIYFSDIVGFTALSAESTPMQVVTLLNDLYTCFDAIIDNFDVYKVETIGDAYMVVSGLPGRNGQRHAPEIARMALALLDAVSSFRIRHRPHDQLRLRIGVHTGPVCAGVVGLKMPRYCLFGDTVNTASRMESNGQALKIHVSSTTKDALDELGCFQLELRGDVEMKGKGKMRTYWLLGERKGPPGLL
Chain of Parathyroid hormone/parathyroid hormone-related peptide receptor (Homo sapiens) (Q03431 whole entry, looked up): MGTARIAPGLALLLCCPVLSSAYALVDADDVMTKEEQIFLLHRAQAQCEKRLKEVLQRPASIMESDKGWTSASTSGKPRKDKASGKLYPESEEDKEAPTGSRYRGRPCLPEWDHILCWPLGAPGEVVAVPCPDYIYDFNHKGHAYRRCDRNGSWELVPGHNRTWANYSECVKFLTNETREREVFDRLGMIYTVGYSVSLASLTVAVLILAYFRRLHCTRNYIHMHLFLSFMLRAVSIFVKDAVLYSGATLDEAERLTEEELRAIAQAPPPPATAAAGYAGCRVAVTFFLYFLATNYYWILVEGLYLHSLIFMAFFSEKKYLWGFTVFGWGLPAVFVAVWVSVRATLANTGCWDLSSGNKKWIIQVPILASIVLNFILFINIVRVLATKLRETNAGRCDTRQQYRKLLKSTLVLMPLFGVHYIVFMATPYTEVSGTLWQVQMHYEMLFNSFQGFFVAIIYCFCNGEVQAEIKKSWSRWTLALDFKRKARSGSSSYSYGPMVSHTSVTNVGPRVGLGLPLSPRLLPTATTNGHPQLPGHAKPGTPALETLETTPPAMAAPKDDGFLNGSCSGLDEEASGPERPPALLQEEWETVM

As for `C[C@](N)(Cc1ccc(O)cc1)C(=O)O`, the result in assay [1] and in [4] was inactive. Further, the Potency entry in assay [2], in assay [3] and in assay [5] was “inactive” in each case. The activity change, negative = cytotoxic was 12.9% [at 4.81 µM] in assay [6]; 11.8% [at 4.84 µM] in assay [7]; 0.899% [at 6.03 µM] in [9]; 16.2% [at 4.84 µM] in [10]; 7.56% [at 4.84 µM] in assay [11]; -22.2% [at 4.84 µM] in assay [12]. In addition, the activity change, negative = cytotoxic in [13] is -0.998% [at 6 µM]; in assay [14], -5.33% [at 4.84 µM]. In addition, the Potency in assay [8] was 1 nM (active).

In the case of `CCN(CC)CCNC(C(=O)OCCC(C)C)c1ccccc1` (stereo unspecified), the Potency entry in [3], in assay [6], in [15], in assay [7], in assay [16] and in assay [8] was “inactive” each time. The Potency result in assay [9], in assay [10], in [11], in [12], in assay [13] and in assay [17] was “inactive” throughout. Besides, the Potency entry in assay [14] was “inactive”.

In the case of `O=C1Nc2ccc(Cl)cc2[C@@](C#CC2CC2)(C(F)(F)F)O1`, the Potency result in assay [3], in assay [6], in assay [11] and in assay [14] was “inactive” each time.

With `Cc1ccc2nc(N)[nH]c(=O)c2c1Sc1ccncc1`, the Potency result in [3], in [11], in assay [13] and in assay [17] was “inactive” throughout. Moreover, the figures for the Potency in [6], in assay [8] and in assay [12] were 8360 nM (active), 944 nM (active) and 13300 nM (active), respectively.

`CC(CN(C)C)CN1c2ccccc2CCc2ccccc21` (stereo unspecified): the compound was called inactive in assay [1] and in assay [4]. For the same compound, the Potency result in assay [3], in [5], in [6], in [15], in [8] and in [10] was “inactive” each time. The Potency entry in assay [11], in assay [17] and in assay [14] was “inactive” each time.

Consider `CCCCN(CCCC)CC(O)c1cc(Cl)cc2c1-c1ccc(Cl)cc1/C2=C/c1ccc(Cl)cc1` (stereo unspecified), for which the Potency entry in assay [3], in assay [7], in assay [8], in [10], in assay [11] and in assay [17] was “inactive” throughout. Besides, the outcome in assay [4] was inactive.

`CCCCN(CCCC)CCCOC(=O)c1ccc(N)cc1`: the Potency entry in assay [3], in assay [6], in [15], in assay [7], in assay [9] and in assay [10] was “inactive” in each case. Moreover, the Potency result in assay [11], in assay [12], in [13], in assay [17] and in assay [14] was “inactive” in each case.

Regarding `CN1[C@@H]2CC(OC(=O)[C@H](CO)c3ccccc3)C[C@H]1[C@@H]1O[C@@H]12` (stereo partly specified), the Potency result in [3], in [6], in assay [7], in assay [16], in assay [8] and in assay [10] was “inactive” throughout. Besides, the Potency entry in assay [11], in assay [12], in [13], in [17] and in assay [14] was “inactive” each time.

In the case of `N=c1c[n+](N2CCOCC2)[n-]o1`, the call in assay [1] and in [4] was inactive. Besides, the Potency result in [2], in assay [3] and in assay [5] was “inactive” throughout.

As to `COC(=O)[C@H]1[C@H]2C[C@@H]3c4[nH]c5cc(OC)ccc5c4CCN3C[C@H]2C[C@@H](OC(=O)COc2ccc(OC)cc2)[C@@H]1OC`, the Potency entry in [3], in [6], in assay [15], in [7], in [16] and in assay [9] was “inactive” in each case. Also, the Potency entry in assay [10], in assay [11], in assay [12], in assay [13], in [17] and in assay [14] was “inactive” each time.

Turning to `NC(=O)c1ncn([C@@H]2O[C@H](CO)[C@@H](O)[C@H]2O)n1`, the Potency result in assay [2], in assay [3], in assay [5], in assay [6], in assay [15] and in assay [7] was “inactive” each time. Also, the Potency result in assay [16], in [8], in assay [9], in assay [11], in [12] and in assay [13] was “inactive” each time. The Potency entry in assay [17] and in [14] was “inactive” throughout. In [4], the result was inactive.

As for `CC[C@H]1CN2CCc3cc(OC)c(OC)cc3[C@@H]2C[C@@H]1C[C@H]1NCCc2cc(OC)c(OC)cc21`, the compound was called inactive in assay [1] and in [4]. In addition, the Potency result in assay [2], in assay [3] and in [5] was “inactive” in each case. Also, the Potency in [6] is 333 nM (active); in [15], 1060 nM (active); in [7] it was 237 nM (active); in [8], 211 nM (active); in assay [9] it was 389 nM (active); in [10], 750 nM (active). The Potency in assay [11] is 1330 nM (active); in [12] it was 376 nM (active); in assay [13], 433 nM (active); in assay [14], 335 nM (active).

Turning to `Cc1c(O)cccc1C(=O)N[C@@H](CSc1ccccc1)[C@H](O)CN1C[C@H]2CCCC[C@H]2C[C@H]1C(=O)NC(C)(C)C`, the Potency result in [3] is “inactive”. For the same compound, the outcome in assay [4] was inactive. For the same compound, the Potency in [7] is 21100 nM (active); in assay [8], 26600 nM (active); in assay [11] it was 21100 nM (active); in assay [12], 26600 nM (active).
